Measured values as given in PubChem BioAssay AID1851 (National Center for Advancing Translational Sciences (NCATS), 2009).
The campaign covered roughly 16,000 compounds. About 5,700 (36%) were called active. About 24% were inconclusive and are not listed. Some of the results follow. Unmarked numbers belong to inactive results. Calls follow the shape of the dose curve; as a rule, active = well fitted curve in the direction sought with a large enough effect; inconclusive = small, poorly fitted or top-dose-only effect, or effect the other way; inactive = no such curve, though single readings can be large or run the other way.

The molecules below were run against Cytochrome P450 1A2 (Homo sapiens) (UniProt P05177) (assay: Cytochrome panel assay with activity outcomes). Conditions: recombinant CYP, pro-luciferin dealkylation, luminescence, p450-cyp1a2; series mostly up to 57.1 µM; activity, negative = inhibition: at the top concentration.
Cytochrome P450 1A2 (Homo sapiens), sequence (P05177 whole entry, looked up): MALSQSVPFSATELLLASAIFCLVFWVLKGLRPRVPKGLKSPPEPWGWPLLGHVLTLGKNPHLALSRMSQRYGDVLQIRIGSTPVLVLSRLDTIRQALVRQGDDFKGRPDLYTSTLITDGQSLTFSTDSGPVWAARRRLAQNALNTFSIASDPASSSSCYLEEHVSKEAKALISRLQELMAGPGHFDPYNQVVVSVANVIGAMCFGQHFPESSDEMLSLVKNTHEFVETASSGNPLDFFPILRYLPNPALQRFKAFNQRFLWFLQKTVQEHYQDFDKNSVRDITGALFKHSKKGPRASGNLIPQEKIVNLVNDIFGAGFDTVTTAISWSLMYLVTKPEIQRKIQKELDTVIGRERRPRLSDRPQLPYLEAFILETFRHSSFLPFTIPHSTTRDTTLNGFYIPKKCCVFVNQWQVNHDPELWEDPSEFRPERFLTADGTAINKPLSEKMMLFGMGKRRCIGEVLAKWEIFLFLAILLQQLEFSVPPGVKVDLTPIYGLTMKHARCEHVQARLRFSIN
% is scaled to controls: 0 for no effect and ±100 for the full control effect.

SMILES | AC50 | activity, negative = inhibition
NNC(=O)CCc1ccc2ccc3ccccc3c2c1 | 31.6 nM (active) | 
COc1ccc2c(c1)C(=NN)c1cc(OC)ccc1-2 | 112 nM (active) | 
CCN(CC)S(=O)(=O)c1cccc2c(N(C)C)cccc12 | 7080 nM (active) | 
O=C(CSc1nc2ccccc2[nH]1)Nc1c(F)cccc1F | 8910 nM (active) | 
CC1=C(C(=O)OCc2ccccc2)C(c2cccnc2)c2c(n(C)c(=O)n(C)c2=O)N1 (stereo unspecified) |  | -26.2%
Cc1cnc(CNc2ncnc3ccc(-c4ccccc4C(F)(F)F)cc23)cn1 | 12600 nM (active) | 
O=C(CCNS(=O)(=O)c1cccs1)N1CCCCCC1 |  | -3.69%
Clc1ccccc1-c1ccc2ncnc(NCCN3CCOCC3)c2c1 | 5010 nM (active) | 
CCN1C(=O)[C@H]2[C@H]3[C@H](O)[C@H](O)C/C(=N/OCC(C)C)[C@@H]3CC[C@@H]2C1=O |  | -10.8% [at 11.4 µM]
CCc1cc2c(nc1CC)CCN(CC/C(C)=N/OCC[C@@H]1C=C[C@H](OC(C)=O)[C@H](COC(C)=O)O1)C2 |  | -15.5% [at 11.4 µM]
Cc1c(Nc2cc(N3CCCC(C)C3)c3nonc3c2[N+](=O)[O-])c(=O)n(-c2ccccc2)n1C (stereo unspecified) |  | -9.86%
C=C(C)COc1ccc2c(c1)CCC1C2CC[C@]2(C)C(=O)/C(=N/O)CC12 (stereo partly specified) |  | -13.8% [at 11.4 µM]
CCOC(=O)c1cncc(C(=O)O)c1 |  | -1.87%
CC(C)(N)C(=O)N[C@@H]1C(=O)N2[C@@H]1SC(C)(C)[C@H]2C(=O)O |  | 4.41% [at 2.29 µM]
O=C(O)NCc1ccccc1 (tested in a mixture with another compound) | 3160 nM (active) | 
Cc1cc(NC(=O)Nc2ccc3c(ccn3C)c2)sn1 | 5010 nM (active) | 
c1ccc2c(CN3CCN(Cc4c[nH]c5ccccc45)CC3)c[nH]c2c1 |  | -18.1% [at 2.29 µM]
CCNc1ncc2nc(CCc3ccccc3)c(=O)n(C)c2n1 | 2510 nM (active) | 
COc1ccc(O[C@H]2C=C[C@@H](c3ccccc3)O[C@H]2CO/N=C(/C)CCC(=O)OC[C@@H]2O[C@H](C#Cc3ccccc3)C=C[C@@H]2Oc2ccc(C)cc2)cc1 |  | -5.99% [at 11.4 µM]
Cc1ccc(C)c(NC(=O)Cn2nnc(C(=O)Nc3c(C)cccc3C)c2N)c1 |  | -4.32%
Fc1ccc(Nc2ncnc3ccc(-c4ccoc4)cc23)cc1 | 1000 nM (active) | 
O=C(Nc1ccc(Br)cc1)c1ccc(CSC2=NCCS2)cc1 |  | -23.7%
CN1CCN(c2ncnc3ccc(-c4ccc(C(=O)N(C)C)cc4)cc23)CC1 |  | -11.4%

SMILES | AC50 | activity, negative = inhibition
CC(C)CN1CCC2(CC1)CCN(C(=O)c1cccn1C)CC2 |  | 9.28%
COC(=O)c1ccc(C(=O)OC)c(NC(=S)N2CCN(c3ccccc3)CC2)c1 | 4470 nM (active) | 
CS(=O)(=O)c1ccccc1COC(=O)Nc1ccc(Cl)cc1 | 17800 nM (active) | 
COc1ccc(NC(=O)Cn2cccc2)c(OC)c1 | 5010 nM (active) | 
CC1CC(OCC(O)CN2CCN(Cc3ccccc3)CC2)CC(C)(C)C1 (stereo unspecified) |  | 3.43%
O=C(O)CCC(=O)N1CCc2cc(S(=O)(=O)NCc3cccs3)ccc21 |  | -5.7%
COc1ccc(-c2nnc(-c3cccnc3)o2)cc1 | 12600 nM (active) | 
COCCCNC(=O)/C=C/c1ccc(Cl)cc1 | 7080 nM (active) | 
COc1ccc2nc3oc(C(=O)NCc4cccs4)cc3cc2c1 | 2000 nM (active) | 
O=C(CC1(O)CCCCC1)OC1CCCC1 |  | -12.2% [at 11.4 µM]
CC#CCOC(=O)c1c(C)nc2sc3c(c2c1N)CC[C@@H](O)C3 | 25.1 nM (active) | 
CC1(C)Cc2c(ccc3ccccc23)C(=O)N1 | 3550 nM (active) | 
COc1cc(O)oc1C=Nc1ccc(C(F)(F)F)cc1 | 501 nM (active) | 
COc1ccc(/C(O)=C2/C(=O)C(=O)N(CCCC(=O)O)C2c2ccc(OC)cc2)cc1 (stereo unspecified) |  | -24%
FC(F)(F)c1nc(-c2ccncc2)ncc1-c1nnnn1-c1ccccc1 | 25100 nM (active) | 
CN(C)c1ccc(-c2nc(NCc3cccnc3)c3ccccc3n2)cc1 | 1580 nM (active) | 
C[C@@H]1CC[C@H]2C(=O)N3[C@@H](CC[C@@H](C)[C@@H]3c3ccc(Br)cc3)C(=O)N2[C@@H]1c1ccc(Br)cc1 |  | -18.2% [at 11.4 µM]
C#CCCCO/N=C1/C[C@@H](O)[C@@H](O)[C@@H]2[C@@H]3C(=O)N(CCC(=O)OCC)C(=O)[C@H]3CC[C@H]12 |  | -10.2% [at 11.4 µM]
O=C(c1ccc(Cl)cc1)N1CCN(C(=O)c2ccco2)CC1 |  | 4.7%
COc1ccc(/C(O)=C2\C(=O)C(=O)N(c3cc(C)on3)C2c2ccc(OC)c(OC)c2)cc1OC (stereo unspecified) |  | -1.53%
Cc1ccc(C)c(Cn2c(C(=O)OC(C)C)cc3c2ccn3C)c1 | 12600 nM (active) | 
Oc1c(Cl)cc(CN(Cc2cc(Cl)c(O)c(Cl)c2)C2CCCCC2)cc1Cl |  | 11.3% [at 2.29 µM]
CSc1ncnc2c1ncn2[C@@H]1O[C@@H](CO)[C@H](O)O[C@@H]1O |  | -5.22% [at 2.29 µM]

SMILES | AC50 | activity, negative = inhibition
NN(CC(=O)O)CC(=O)O |  | 1.78% [at 11.4 µM]
c1ccc([C@H](c2cccc3c2ccc2ccccc23)[C@H](c2ccccc2)c2cccc3c2ccc2ccccc23)cc1 |  | -9.37% [at 11.4 µM]
CC(C)C(=O)NC(=S)Nc1ccccc1C(=O)Nc1ccccc1 | 6310 nM (active) | 
COc1ccccc1CC(=O)Nc1cc2oc3ccccc3c2cc1OC | 1000 nM (active) | 
COc1ccc(S(=O)(=O)n2ccc(-c3cnc(-c4ccccc4)s3)n2)cc1 | 1120 nM (active) | 
CC(C)(CC(=O)Nc1ccccc1)C(=O)O |  | -15.9% [at 11.4 µM]
CN1CCN(c2nc(-c3ccccc3)cc(C(F)(F)F)n2)CC1 | 1120 nM (active) | 
CCc1c(C(C)O)oc2ccc3c(C)cc(=O)oc3c12 (stereo unspecified) | 282 nM (active) | 
CCc1nc(N[C@H](C(=O)O)C(C)CC)c2oc3ccccc3c2n1 (stereo partly specified) |  | -23.2%
CCc1ccc(CSc2nccn2-c2ccccc2)cc1 | 1260 nM (active) | 
COC(=O)CSc1nnc(-c2ccccc2OC)n1-c1ccc(C)cc1 |  | -9.92%
CCN1CCN(C(=O)CCc2nc3ccccc3c(=O)[nH]2)CC1 |  | -11.1%
CC(C)Oc1ccc(/C(O)=C2/C(=O)C(=O)N(Cc3cccnc3)C2c2ccco2)cc1 (stereo unspecified) |  | -5.23%
Cc1ccccc1-c1cncnc1Nc1ccccc1 | 15800 nM (active) | 
CCc1ccc(C(=O)COC(=O)c2cccc(N3C(=O)c4c(C)nc5ccccc5c4C3=O)c2)cc1 |  | -14.4%
Nc1n[nH]c2ccccc12 |  | -9.07% [at 2.29 µM]
CCN(C(=O)CSc1nc2cc(C(=O)OC)ccc2c(=O)n1Cc1ccco1)c1cccc(C)c1 | 2510 nM (active) | 
N/C(=N\OC(=O)Cc1ccc(-c2ccccc2)cc1)c1cccc([N+](=O)[O-])c1 | 14100 nM (active) | 
CC(C)=CCC/C(C)=C/CO/N=C1/C[C@@H](O)[C@@H](O)[C@@H]2[C@@H]3C(=O)N(Cc4ccccc4)C(=O)[C@H]3CC[C@@H]12 |  | 4.86% [at 11.4 µM]
O=C(CCN1C(=O)/C(=C/c2cccc(Br)c2)SC1=S)NNC(=O)c1cccnc1 |  | -14.4%
COc1ccccc1NC(=O)c1nc[nH]c1C(=O)Nc1ccccc1OC | 200 nM (active) | 
OC1(c2ccc(OC(F)F)cc2)CSC(=Nc2cccnc2)N1C1CC1 (stereo unspecified) | 1120 nM (active) | 
CC(=O)NCCNc1ncnc2ccc(-c3ccccc3C(F)(F)F)cc12 | 10000 nM (active) | 

SMILES | AC50 | activity, negative = inhibition
Cc1cc(C)c2c(-n3cccc3)nn(CC#N)c2n1 | 2510 nM (active) | 
Nc1ccc(S(=O)(=O)NCc2nccs2)cc1 |  | -10.5% [at 2.29 µM]
Cc1cc(C)nc(SCCc2cccc[n+]2C)n1 |  | -18.6% [at 2.29 µM]
CC(=O)OC[C@@H]1O[C@@H](O/N=C2/C[C@@H](O)[C@@H](O)[C@@H]3[C@H]4C(=O)N(c5ccc(F)cc5F)C(=O)[C@@H]4CC[C@@H]23)[C@H](OC(C)=O)[C@H](OC(C)=O)[C@@H]1OC(C)=O |  | 2.88% [at 11.4 µM]
CCC(C)NC(=O)C1c2cc(OC)c(OC)cc2C(=O)N(C)C1c1cccs1 (stereo unspecified) |  | -7.16%
COC(=O)C(NNc1ccccc1)(NC(=O)c1ccccc1F)C(F)(F)F (stereo unspecified) |  | -22.2%
C[Si](C)(c1ccc(C(=O)O)cc1)c1ccc(C(=O)O)cc1 |  | -13% [at 11.4 µM]
CNc1nc(-c2cccc(C#N)c2)nc2ccccc12 | 79.4 nM (active) | 
Cc1ccccc1C(C(=O)NCc1ccccc1)N(Cc1ccco1)C(=O)c1ccccn1 (stereo unspecified) |  | -0.421%
Cc1ccccc1-c1cncnc1N(C)Cc1ccco1 | 15800 nM (active) | 
N#Cc1cc(-c2ccc(Cl)cc2)cnc1Sc1ccccc1 | 398 nM (active) | 
Cc1ccc(C(CC(N)=O)c2ccco2)cc1 (stereo unspecified) |  | -5.6%
COCCn1c(=O)c(CCc2ccccc2)nc2cnc(Oc3ccc(OC)cc3)nc21 | 15800 nM (active) | 
c1ccc(-c2ccc3c(c2)c2c4n3CCN=C4CCC2)cc1 | 2820 nM (active) | 
COc1ccc(O[C@H]2C=C[C@@H](c3ccccc3)O[C@@H]2CO/N=C\[C@@H](C)[C@H](OCc2ccccc2)C(C)C)cc1 |  | -3.11% [at 11.4 µM]
CN[C@@H]1[C@H](O[C@@H]2O[C@H](CO)[C@@H](N)[C@H](O)[C@@H]2O)O[C@H]2C[C@@H](N)[C@@H](O[C@H]3[C@@H](O)[C@H](O)[C@H](N)C[C@@H]3N)O[C@H]2[C@H]1O |  | -8.22% [at 25.6 µM]
COc1ccc(O[C@H]2C=C[C@@H](c3ccccc3)O[C@H]2CO/N=C\C[C@@H]2C=C[C@H](OC(C)=O)[C@H](COC(C)=O)O2)cc1 |  | 1.58% [at 11.4 µM]
CN1CCN(c2ncc3nc(-c4cn(C)c5ccccc45)c(=O)n(CCc4ccccc4)c3n2)CC1 |  | -19.4%
Nc1nc(=O)c2[nH]cnc2n1O |  | -12.4% [at 11.4 µM]
CCn1nc(C)c(NC(=O)/C=C/c2cnn(C)c2C)c1C |  | -12%
C[C@@]1(C(NC(=O)Cc2ccc(C(F)(F)F)cc2)c2ccc(-c3ccccc3)cc2)C[C@H]1C1CCCCC1 (stereo partly specified) |  | 11%
C=C(C)[C@@H]1CC=C(C(=O)O)CC1 |  | -6.61%
